In experiment [1] the target is Cytochrome P450 2D6 (Homo sapiens) (UniProt P10635). The experiment is described as follows: Cytochrome P450 family 2 subfamily D member 6 (CYP2D6) small molecule antagonists: luciferase biochemical (cell-free) qHTS assay (AID 1645840). Further: nearly all actives have a fitted effect of over 55% in size. Further: potency means the concentration at half of the fitted maximal effect. The procedure, abridged:
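P450-Glo luminescent screen: recombinant CYP2D6 enzyme–proluciferin substrate mix preincubated with compound 10 min at room temperature, then NADPH regeneration added for 1 h at room temperature. Detection reagent added for 20 min; luciferin light read as relative luminescence units.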

Experiment [2] deals with Cytochrome P450 2C9 (Homo sapiens) (UniProt P11712). Nature of the experiment: Cytochrome P450 family 2 subfamily C member 9 (CYP2C9) small molecule antagonists: luciferase biochemical (cell-free) qHTS assay (AID 1645842). Further: nearly all actives have a fitted effect of over 55% in size. Further: potency means the concentration at half of the fitted maximal effect. A digest of the protocol:
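Luminescence, after 20 min with luciferin detection reagent, reflected CYP2C9 turnover during a 1 h NADPH-driven reaction at 37C. Enzyme-substrate mix contained 0.4% bovine serum albumin and was preincubated with compound 10 min at room temperature.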
(In general: qHTS replaces the single test concentration by a dilution series.)

A short description of experiment [3]: Confirmatory qHTS for small molecule stabilizers of the endoplasmic reticulum resident proteome: Secreted ER Calcium Modulated Protein (SERCaMP) assay (AID 1508628; active means well fitted curve in the direction sought with a large enough effect; an effect the other way counts as inactive or inconclusive; further: nearly all actives have a fitted effect of over 40% in size; further: potency means the concentration at half of the fitted maximal effect). A digest of the protocol:
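We seeded SH-SY5Y-GLuc-SERCaMP cells, added compounds (three concentrations in the primary run, eleven up to 76.6 uM in confirmation), incubated 16 h, depleted ER calcium with thapsigargin, and read luciferase 4 h later.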

Experiment [4] in a line: Counterscreen qHTS for small molecule stabilizers of the endoplasmic reticulum resident proteome: GLuc-NoTag assay (AID 1508627; active means well fitted curve in the direction sought with a large enough effect; an effect the other way counts as inactive or inconclusive;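 further: SH-SY5Y cells given compound then 100 nM thapsigargin to empty ER calcium; series mostly up to about 76 µM; 0% = thapsigargin alone and -100% = DMSO vehicle control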). A digest of the protocol:
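Luminescence of Gaussia luciferase secreted into the medium (coelenterazine, 0.07x final, unlysed cells) was the read-out. Human SH-SY5Y neuroblastoma cells constitutively secreting untagged GLuc received compound for 19 h, then 100 nM thapsigargin for 4 h.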
Background: The purpose of a counterscreen is to sort out artefacts and off-target activity.

The nature of experiment [5]: Cell Viability qHTS for small molecule stabilizers of the endoplasmic reticulum resident proteome (AID 1508629; active means well fitted curve in the direction sought with a large enough effect; an effect the other way counts as inactive or inconclusive;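 further: human SH-SY5Y neuroblastoma cells carrying the GLuc-SERCaMP reporter; compound exposure about 46 h in total before the viability read; on the % scale 0 is the no-effect control and ±100 the full control effect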). To be noted: cell viability counter-screen, 100 nM thapsigargin for final 4 h.
For experiment [6], the target named is Cytochrome P450 3A4 (Homo sapiens) (UniProt P08684). Nature of the experiment: Cytochrome P450 family 3 subfamily A member 4 (CYP3A4) small molecule antagonists: luciferase qHTS assay (AID 1645841). Further: nearly all actives have a fitted effect of over 45% in size. The procedure, abridged: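 Luminescent CYP3A4 activity readout: compounds plus enzyme-substrate mix 10 min at room temperature, reaction started with NADPH regenerating system for 1 h, stopped with detection reagent, read after 20 min. Ketoconazole served as control.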
Sequence of Cytochrome P450 3A4 (Homo sapiens) (P08684 whole entry, looked up): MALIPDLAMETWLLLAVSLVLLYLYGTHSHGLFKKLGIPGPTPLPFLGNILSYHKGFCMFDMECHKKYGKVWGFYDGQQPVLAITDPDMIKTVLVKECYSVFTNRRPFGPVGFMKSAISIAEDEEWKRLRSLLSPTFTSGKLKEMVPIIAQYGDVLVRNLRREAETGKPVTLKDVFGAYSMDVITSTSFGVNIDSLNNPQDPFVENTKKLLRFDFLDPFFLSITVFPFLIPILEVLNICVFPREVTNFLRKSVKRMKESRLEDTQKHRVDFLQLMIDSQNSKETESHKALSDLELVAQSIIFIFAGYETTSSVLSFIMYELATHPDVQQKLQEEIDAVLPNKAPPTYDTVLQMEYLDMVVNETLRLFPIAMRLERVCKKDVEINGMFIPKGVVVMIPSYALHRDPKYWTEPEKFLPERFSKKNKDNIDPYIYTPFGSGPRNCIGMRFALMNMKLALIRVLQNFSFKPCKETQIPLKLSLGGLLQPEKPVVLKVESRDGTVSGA

Experiment [7] is described as follows: Primary qHTS for inhibitors of nuclear receptor binding SET domain protein 2 (NSD2) in an isogenic RCH-ACV NSD2 p.E1099K mutant (9B) (AID 1645876; active means well fitted curve in the direction sought with a large enough effect; an effect the other way counts as inactive or inconclusive; further: on the % scale 0 is the no-effect control and ±100 the full control effect; nearly all actives have a fitted effect of over 70% in size).

Records with an inconclusive call do not appear. Values without a mark were called inactive. Calls of active or inactive are those of the source. Unless noted, the call rests on the fitted dose curve; in most records, active means well fitted curve in the direction sought with a large enough effect in the repeat runs; inconclusive means weak or mixed curves; inactive means no such curve, though single readings can be large; an effect the other way counts as inactive or inconclusive.

Sequence of Cytochrome P450 2C9 (Homo sapiens) (P11712 whole entry, looked up): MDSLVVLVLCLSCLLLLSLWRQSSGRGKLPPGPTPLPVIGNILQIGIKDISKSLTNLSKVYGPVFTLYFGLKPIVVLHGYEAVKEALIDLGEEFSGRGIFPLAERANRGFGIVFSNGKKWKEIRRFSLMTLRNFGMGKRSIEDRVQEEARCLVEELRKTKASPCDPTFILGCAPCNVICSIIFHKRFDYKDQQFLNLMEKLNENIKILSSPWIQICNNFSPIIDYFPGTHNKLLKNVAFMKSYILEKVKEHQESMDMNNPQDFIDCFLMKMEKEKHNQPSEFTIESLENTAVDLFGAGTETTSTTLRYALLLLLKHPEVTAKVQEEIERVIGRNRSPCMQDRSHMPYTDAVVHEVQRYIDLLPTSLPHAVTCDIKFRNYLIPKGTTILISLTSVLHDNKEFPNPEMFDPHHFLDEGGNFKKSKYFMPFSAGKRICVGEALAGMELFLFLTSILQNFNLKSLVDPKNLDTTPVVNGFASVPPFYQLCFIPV
Sequence of Cytochrome P450 2D6 (Homo sapiens) (P10635 whole entry, looked up): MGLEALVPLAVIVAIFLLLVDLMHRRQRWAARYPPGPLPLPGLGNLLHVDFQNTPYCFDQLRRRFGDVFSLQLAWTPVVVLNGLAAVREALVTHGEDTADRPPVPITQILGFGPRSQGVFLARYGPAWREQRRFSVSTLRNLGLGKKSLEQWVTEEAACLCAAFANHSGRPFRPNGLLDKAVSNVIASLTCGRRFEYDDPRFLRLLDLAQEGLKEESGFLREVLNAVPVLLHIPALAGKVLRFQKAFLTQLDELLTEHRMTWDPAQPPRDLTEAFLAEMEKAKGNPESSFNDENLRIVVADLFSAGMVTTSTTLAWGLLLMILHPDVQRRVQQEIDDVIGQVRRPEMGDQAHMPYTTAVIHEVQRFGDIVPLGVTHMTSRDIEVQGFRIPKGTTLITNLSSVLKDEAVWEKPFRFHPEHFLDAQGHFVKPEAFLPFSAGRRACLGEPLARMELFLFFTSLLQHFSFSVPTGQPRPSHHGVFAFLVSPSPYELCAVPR

For `C/C=C/C=C/C(=O)O`, the Potency entry in experiment [1] and in experiment [2] was “inactive” each time.

Take `O=P(O)(O)OP(=O)(O)O`: the Potency entry in experiment [1] is “inactive”.

As for `CCCCC(O)c1ccccc1` (configuration not stated), in experiment [1], the Potency result is “inactive”.

As for `FCOC(C(F)(F)F)C(F)(F)F`, the Potency entry in experiment [1] and in experiment [2] was “inactive” throughout.

For `CN(C)c1ccc(C(=C2C=CC(=[N+](C)C)C=C2)c2c(O)c(S(=O)(=O)[O-])cc3cc(S(=O)(=O)O)ccc23)cc1`, the Potency in experiment [1] was 15.1 µM (active).

Regarding `Cc1cc(-c2ccc(N=Nc3ccc4c(S(=O)(=O)O)cc(S(=O)(=O)O)c(N)c4c3O)c(C)c2)ccc1N=Nc1ccc2c(S(=O)(=O)O)cc(S(=O)(=O)O)c(N)c2c1O`, the Potency in experiment [3] is 31.6 µM (active).

Take `COC(=O)c1ccccc1O`: the Potency result in experiment [1] and in experiment [2] was “inactive” throughout.

`CCOC(=O)C1=C(COCCN)NC(C)=C(C(=O)OC)C1c1ccccc1Cl` (configuration not stated): the Potency in experiment [1] was 16.9 µM (active); in experiment [2], 2.68 µM (active).

Turning to `CCCC(=O)O`, the Potency result in experiment [1] and in experiment [2] was “inactive” throughout.

Turning to `CO/N=C(\C(=O)N[C@@H]1C(=O)N2C(C(=O)O)=C(C[N+]3(C)CCCC3)CS[C@H]12)c1csc(N)n1`, the Potency entry in experiment [1] and in experiment [2] was “inactive” each time.

Regarding `C[C@@](Cc1ccc(O)c(O)c1)(NN)C(=O)O`, in experiment [4], the call was inactive. In addition, the Potency entry in experiment [3] and in experiment [1] was “inactive” throughout. Besides, the max response in experiment [5] was -4.61%.

On to `C[C@H](O)CN(C)C`, for which the Potency result in experiment [1] and in experiment [2] was “inactive” throughout.

Take `N=C(N)n1cccn1`: the Potency result in experiment [1] and in experiment [2] was “inactive” in each case. The result in experiment [6] was inactive.

With `OCCOCCOCCO`, the Potency entry in experiment [1] and in experiment [2] was “inactive” throughout.

On to `CCCCCCOC(=O)c1cccnc1`, for which the Potency in experiment [1] was 10.7 µM (active); in experiment [2] it was 15.1 µM (active).

Regarding `O=S(=O)(O)CC(S)CS` (configuration not stated), the Potency entry in experiment [1] is “inactive”.

For the compound `Nc1nccs1`, the Potency result in experiment [1] and in experiment [2] was “inactive” each time.

Regarding `CN1C(=O)OC(C)(C)C1=O`, the Potency result in experiment [1] was “inactive”.

In the case of `O=C(OC1C[C@@H]2CC3C[C@H](C1)N2CC3=O)c1c[nH]c2ccccc12` (some centres not stated), the Potency in experiment [1] is 6.74 µM (active); in experiment [2], 16.9 µM (active).

In the case of `O=C(OCc1ccccc1)c1cccnc1`, the Potency result in experiment [1] is “inactive”.

Take `Cc1ncc(C[n+]2csc(CCO)c2C)c(N)n1`: the Potency result in experiment [1] and in experiment [2] was “inactive” in each case. In addition, in experiment [6], the outcome was inactive.

`CCCOc1cc(N)ccc1C(=O)OCCN(CC)CC`: in experiment [1], the Potency was 3.38 µM (active).

For `CC(=O)Oc1cc(C(F)(F)F)ccc1C(=O)O`, the Potency entry in experiment [1] was “inactive”. For the same compound, the compound was classed as inactive in experiment [6].

As to `CC(CCc1ccc(O)cc1)NCC(O)c1ccc(O)cc1` (configuration not stated), the Potency in experiment [1] is 6.74 µM (active). Besides, the Potency entry in experiment [2] is “inactive”.

Consider `COC(=O)CCC[N+](C)(C)C`, for which the Potency result in experiment [1] and in experiment [2] was “inactive” throughout.

On to `CCC(O)c1ccccc1` (configuration not stated), for which the Potency result in experiment [1] and in experiment [2] was “inactive” in each case.

In the case of `CC12CCC(C[N+](C)(CCC[N+](C)(C)C)C1)C2(C)C` (configuration not stated), the Potency entry in experiment [1] and in experiment [2] was “inactive” each time.

Consider `CCC(Cc1c(I)cc(I)c(O)c1I)C(=O)O` (configuration not stated), for which the Potency entry in experiment [1] is “inactive”. For the same compound, in experiment [2], the Potency was 10.7 µM (active).

As for `C=CC1=C(C(=O)O)N2C(=O)[C@@H](NC(=O)/C(=N\O)c3csc(N)n3)[C@H]2SC1` (stereo in doubt), the Potency result in experiment [1] and in experiment [2] was “inactive” throughout. Besides, the compound was classed as inactive in experiment [6].

As for `NC(=S)N=Nc1ccc(NN=C(N)N)cc1`, the Potency was 10.7 µM (active) in experiment [1] and 15.1 µM (active) in experiment [2]. Further, in experiment [6], the outcome was inactive.

With `CC(CC=O)CCCC(C)(C)O` (configuration not stated), in experiment [1], the Potency entry was “inactive”.

For the compound `Nc1nc(=O)n([C@@H]2CS[C@H](CO)O2)cc1F`, the Potency entry in experiment [1] and in experiment [2] was “inactive” each time.

With `c1ccc(-n2cnnn2)cc1`, the Potency result in experiment [1] and in experiment [2] was “inactive” each time.

As for `N[C@@H](Cc1cc(I)c(Oc2ccc(O)c(I)c2)c(I)c1)C(=O)O`, the Potency entry in experiment [7] was “inactive”.

`COC(=O)[C@@H](N)CS`: the Potency result in experiment [1] is “inactive”. Also, the Potency in experiment [2] is 9.52 µM (active).

`CC(C)[C@@H]1CC[C@@H](C)C[C@H]1OC(=O)c1ccccc1O`: the Potency result in experiment [1] and in experiment [2] was “inactive” each time.

Take `CCCc1ccc(C(=O)O)cc1`: the Potency result in experiment [1] and in experiment [2] was “inactive” in each case.

In the case of `O=C(O)c1cc(N=Nc2ccc(O)c(C(=O)O)c2)ccc1O`, in experiment [2], the Potency was 10.7 µM (active).

With `NC(=O)OCC(O)COc1ccc(Cl)cc1` (configuration not stated), the Potency result in experiment [1] and in experiment [2] was “inactive” each time.

Take `C=CCCCCCCCCC(=O)OC`: the Potency result in experiment [1] and in experiment [2] was “inactive” throughout.

For `COC(=O)C(CN)c1c[nH]c2ccc(OC)cc12` (configuration not stated), the Potency result in experiment [2] was “inactive”.

Take `CCCCC(=O)O[C@H]1CC[C@H]2[C@@H]3CCc4cc(O)ccc4[C@H]3CC[C@]12C`: in experiment [1], the Potency result was “inactive”. Further, in experiment [2], the Potency is 19 µM (active).

Turning to `Cc1cc(-c2ccc(N=Nc3c(S(=O)(=O)O)cc4cc(S(=O)(=O)O)cc(N)c4c3O)c(C)c2)ccc1N=Nc1c(S(=O)(=O)O)cc2cc(S(=O)(=O)O)cc(N)c2c1O`, in experiment [2], the Potency was 15.1 µM (active).

Turning to `Oc1cc(O)cc(O)c1`, the Potency entry in experiment [1] and in experiment [2] was “inactive” in each case.

For `O=C1CCC(=O)N1CO`, the Potency entry in experiment [1] and in experiment [2] was “inactive” each time.

In the case of `C[C@H](CCCC(C)(C)O)[C@H]1CC[C@H]2[C@@H]3CC=C4C[C@@H](O)CC[C@]4(C)[C@H]3CC[C@]12C`, the Potency entry in experiment [1] and in experiment [2] was “inactive” each time.

With `Cc1c(C)c2c(c(C)c1OC(=O)CCC(=O)O)CC[C@@](C)(CCC[C@H](C)CCC[C@H](C)CCCC(C)C)O2`, in experiment [2], the Potency is 21.3 µM (active).

`CCOc1ccc(S(=O)(=O)O)c2cccnc12`: the Potency entry in experiment [1] and in experiment [2] was “inactive” in each case.

On to `Cn1c(O)c(N=NC(N)=S)c2ccccc21`, for which the Potency in experiment [2] is 9.52 µM (active).

With `O=C(CO)[C@@H](O)[C@H](O)[C@@H](O)C(=O)O`, the Potency entry in experiment [1] and in experiment [2] was “inactive” in each case.

Consider `FC(F)OC(Cl)C(F)(F)F` (configuration not stated), for which the Potency result in experiment [1] and in experiment [2] was “inactive” in each case.

On to `CCOC(C)OCC`, for which the Potency result in experiment [1] and in experiment [2] was “inactive” in each case.

With `CCCCCCCCCCCCCCCCCC[N+](C)(C)CCC[Si](OC)(OC)OC`, the Potency in experiment [1] is 15.1 µM (active). In addition, in experiment [2], the Potency entry was “inactive”.

As for `Cc1cccc(C)c1NC(=O)C1CCCCN1C` (configuration not stated), the Potency in experiment [1] is 9.52 µM (active). For the same compound, the Potency entry in experiment [2] was “inactive”.

Regarding `C[C@H](NCCc1ccc(O)cc1)[C@H](O)c1ccc(O)cc1`, the Potency result in experiment [2] is “inactive”.

For the compound `O=S(=O)(O)CCCS(=O)(=O)O`, the Potency entry in experiment [1] and in experiment [2] was “inactive” throughout.

With `CCN(CC)C(=O)c1cccnc1`, the Potency result in experiment [1] and in experiment [2] was “inactive” each time.

In the case of `CN1c2c(nc(N)[nH]c2=O)NCC1CNc1ccc(C(=O)NC(CCC(=O)O)C(=O)O)cc1` (configuration not stated), the Potency entry in experiment [1] and in experiment [2] was “inactive” throughout.

Consider `CCOC(=O)[C@@H](N)CS`, for which, in experiment [2], the Potency was 10.7 µM (active).

In the case of `CC[C@H]1OC(=O)C[C@@H](O)[C@H](C)[C@@H](O[C@@H]2O[C@H](C)[C@@H](O[C@H]3C[C@@](C)(O)[C@@H](O)[C@H](C)O3)[C@H](N(C)C)[C@H]2O)[C@@H](CC=O)C[C@@H](C)C(=O)/C=C/C(C)=C/[C@@H]1CO[C@@H]1O[C@H](C)[C@@H](O)[C@@H](OC)[C@H]1OC`, the Potency entry in experiment [1] and in experiment [2] was “inactive” each time.

Regarding `CC(C)=CCC/C(C)=C/CC/C(C)=C/CC/C(C)=C/CC1=C(C)C(=O)c2ccccc2C1=O`, the Potency in experiment [2] was 8.49 µM (active).

Take `CC1(O)CCC(C(C)(C)O)CC1` (configuration not stated): the Potency result in experiment [1] and in experiment [2] was “inactive” each time.

With `c1ccc2ccccc2c1`, the Potency result in experiment [1] and in experiment [2] was “inactive” in each case.

On to `CN(C)CCOc1ccc(/C(=C(/CCCl)c2ccccc2)c2ccccc2)cc1`, for which the Potency entry in experiment [7] is “inactive”.

As to `S=C=Nc1ccc(N=C=S)cc1`, the Potency entry in experiment [1] and in experiment [2] was “inactive” each time.

The values are drawn from PubChem BioAssay (NCATS).
